# ADAM17 inh = ADAM17 inhibition, QFRET primary screen; P78536; recombinant ADAM17, EDANS/DABCYL FRET peptide cleavage; inhibition, % at 6.95 µM; 370,000 tested, 0.83% active; AID 720648;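 active = inhibition above the mean of compounds lying between control limits plus 3 SD, set per campaign, cut at about 8.5% in these data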;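 note: 0% = DMSO-only wells as the low control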
# Target sequence (P78536 215-824 limits assumed): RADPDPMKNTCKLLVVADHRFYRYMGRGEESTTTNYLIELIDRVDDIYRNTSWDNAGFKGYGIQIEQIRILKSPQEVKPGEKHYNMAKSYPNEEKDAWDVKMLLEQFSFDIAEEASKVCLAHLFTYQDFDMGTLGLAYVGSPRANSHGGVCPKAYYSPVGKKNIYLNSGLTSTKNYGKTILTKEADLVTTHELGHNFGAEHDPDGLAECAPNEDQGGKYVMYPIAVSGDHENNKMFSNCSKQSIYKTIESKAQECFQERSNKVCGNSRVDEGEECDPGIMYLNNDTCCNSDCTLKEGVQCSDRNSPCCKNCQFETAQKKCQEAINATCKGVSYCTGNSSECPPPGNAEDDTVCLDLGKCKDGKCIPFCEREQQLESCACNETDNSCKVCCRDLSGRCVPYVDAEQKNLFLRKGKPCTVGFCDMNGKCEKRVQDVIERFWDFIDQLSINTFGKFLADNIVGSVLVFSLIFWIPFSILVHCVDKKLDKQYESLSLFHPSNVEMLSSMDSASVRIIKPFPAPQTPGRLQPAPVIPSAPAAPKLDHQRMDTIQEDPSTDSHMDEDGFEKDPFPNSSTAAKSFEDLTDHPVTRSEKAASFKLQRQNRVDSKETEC
# rCAG RNA binder = binds r(CAG) RNA repeats; 370,000 tested, 1.3% active; AID 651821; r(CAG) RNA repeat, TO-PRO-1 dye displacement fluorescence; inhibition, % at 3 µM;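 active = inhibition above the plate cutoff, the mean of all test compounds on that plate plus 3 SD, cut at about 35% in these data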;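 note: 0% = DMSO alone and 100% = 100 µM mitoxantrone as full dye displacement; higher means more dye released from RNA so lower well fluorescence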
# GRIN3A LBD mod = modulates the human NR3A ligand-binding domain | NR3A LBD differential scanning fluorimetry, Tm shift; 0% = protein alone, 100% = glycine-bound protein | Tm shift relative to glycine control, % at 25 µM | 340,000 tested, 2.5% active | AID 1259313;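 active = melting temperature shift of at least 10% of the positive control shift, at one fixed dose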
# KLK7 zymogen act = activates the human kallikrein-7 zymogen | AID 652039 | purified proKLK7, EDANS-DABCYL substrate fluorescence; 100% is mature enzyme control, 0% vehicle | activation, % at 7 µM | P49862 | 370,000 tested, 0.9% active;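 active = activation above the mean of all tested compounds plus 3 SD, computed per campaign excluding outliers beyond control limits, cut at about 13% in these data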
# AHR activator = human AHR activation. P35869. AHR-responsive luciferase reporter cells, luminescence. activation, % at 5 µM. 320,000 tested, 2.5% active; in the data active = activation above about 47%;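 note: 0% = vehicle wells and 100% = reference agonist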
# ADAM10 inh = ADAM10 inhibition, QFRET primary screen | inhibition, % at 7 µM | AID 720582 | O14672 | 370,000 tested, 0.62% active | recombinant ADAM10, EDANS/DABCYL FRET peptide cleavage, 3 h;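 active = inhibition above a per-campaign cutoff equal to the mean of compounds falling between control-based bounds plus 3 SD, cut at about 20% in these data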;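 note: 0% = DMSO wells while the 100% control is not disclosed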
# rCAG bind conf = r(CAG) RNA repeat binding, confirmation; 4,300 tested, 70% active; AID 652065; inhibition, % at 3 µM; shares compounds with rCAG RNA binder; TO-PRO-1 dye displacement fluorescence;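 active = inhibition above a per-plate cutoff, the mean inhibition of sample wells plus 3 SD, cut at about 35% in these data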;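 note: loss of TO-PRO-1 fluorescence as compound displaces dye from 1x1 AA loop RNA; 0% = DMSO only wells and 100% = 100 µM mitoxantrone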
# dCAG dye counter = DNA CAG dye complex inhibition counter-screen | shares compounds with rCAG RNA binder | d(CAG) DNA oligo TO-PRO-1 dye displacement, fluorescence | inhibition, % at 3 µM | 4,300 tested, 94% active | AID 652068;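 active = inhibition above its plate's cutoff, the mean test-well inhibition plus 3 SD, cut at about 4.8% in these data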;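 note: 0% = DNA dye mix with DMSO and 100% = 100 µM mitoxantrone; hits displace the dye from DNA and so lower well fluorescence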
# dCAG dye DR = disrupts DNA CAG TO-PRO-1 complex in dose response; shares compounds with rCAG RNA binder; DNA CAG/GTC duplex TO-PRO-1 dye displacement fluorescence; IC50, µM; 250 tested, 20% active; AID 686960; in the data active = IC50 below about 10 µM
# * = called active by the depositor; i = inactive; . = no result shown. In the library only some 7% were active in any assay of this set; here they are far more common.
SMILES,ADAM17 inh,rCAG RNA binder,GRIN3A LBD mod,KLK7 zymogen act,AHR activator,ADAM10 inh,rCAG bind conf,dCAG dye counter,others
C[C@H](NC(=O)c1nc[nH]c1C(=O)N[C@@H](C)C(=O)OCc1ccccc1)C(=O)OCc1ccccc1,-1,-7,-24,0,1,4,.,.,
O=C1S/C(=C\C=C\c2ccco2)C(=O)N1c1ccccc1,2,41*,-13,-1,-6,12,18,12*,
CCOc1ccc(C(=O)N[C@H](C(=O)Nc2ccc(S(=O)(=O)Nc3nccs3)cc2)C(C)C)cc1,-6,47*,-5,0,-1,1,46*,15*,
c1coc(-c2nc(-c3ccco3)c(-c3ccco3)nc2-c2ccco2)c1,-24,68*,-27,-2,1,-56,45*,21*,dCAG dye DR=6.6*
C/C(=N\NC(=O)C1CC1)c1ccc(NC(=O)c2ccc(Br)o2)cc1,-3,0,.,0,13,-3,.,.,
O=C(NN=Cc1ccccc1O)C(=O)Nc1ccc(F)cc1,-1,4,.,0,.,1,.,.,
CC(=O)Nc1ccc(S(=O)(=O)NCC2CCN(C(=O)C(=O)c3cc4ccccc4o3)CC2)cc1,-2,5,.,0,.,-6,.,.,
C[C@H]1[C@@H](NC(=O)Cc2ccsc2)CC[C@@]23CCCN2C(=O)CCC[C@@H]13,-3,.,.,.,.,-1,.,.,
CCOc1ccc(CCNC(=O)c2ccc3[nH]ccc3c2)cc1OCC,-3,.,.,.,.,0,.,.,
COc1ccc(-c2cc(-c3ccc(Cl)cc3)c(C#N)c(SCC(=O)O)n2)cc1,-185,80*,-4,-20,-1,i,85*,55*,
COC(=O)c1sc(N2C(=O)C(O)=C(C(=O)c3ccc(C)o3)C2c2ccc([N+](=O)[O-])cc2)nc1C (stereo not given),-2,66*,-2,-1,-1,10,68*,28*,dCAG dye DR=3.3*
O=C1c2ccccc2C(=O)c2c(O)c(O)cc(O)c21,0,42*,-9,0,23,1,60*,32*,
O=[N+]([O-])c1ccc2nc(NS(=O)(=O)c3ccc(Cl)cc3)sc2c1,2,72*,18*,0,0,-6,76*,28*,
O=C(Nc1nnc(-c2ccccc2Cl)o1)c1nc2ccccc2s1,0,40*,-11,2,16,-7,47*,13*,
Cc1cc(N2C(=O)C(O)=C(C(=O)c3ccco3)C2c2ccc([N+](=O)[O-])cc2)no1 (stereo not given),-1,13,2,0,-2,5,.,.,
O=C(O)COc1ccccc1/C=C1\SC(=O)N(Cc2ccc(F)cc2)C1=O,1,37*,1,-1,0,0,39*,5.0*,
COC(=O)[C@@]12C[C@@H](CC(=O)N3CCC(c4ccccc4)CC3)C(=O)N(CCc3ccc(OC)c(OC)c3)C1=CCC(C)(C)C2,5,8,.,1,.,10,.,.,
O=Cc1cn(-c2ccc(F)cc2)c2ccccc12,2,-3,-11,0,-1,-3,.,.,
Cc1cc2[nH]c(=O)cc(-c3ccccc3)n2n1,-100,1,0,-35,1,-378,.,.,
Cc1ccc(S(=O)(=O)Nc2cc(-c3ccccc3)nn2C)cc1Cl,0,57*,-5,0,-3,2,38*,9.9*,
Cc1ccc(-c2n[nH]c3c2C(c2ccccc2)N(c2ccc(C(=O)O)cc2)C3=O)cc1 (stereo not given),-1,45*,-2,0,-2,-9,26,6.2*,
FC(F)(F)Oc1cccc(Cn2ccc3ccc(-c4ccc5ccn(Cc6ccccc6)c5c4)cc32)c1,-16,55*,.,-2,.,-46,14,8.9*,
O=C1NC(=O)/C(=C\c2ccccc2OCc2ccccc2)S1,-1,69*,-6,0,5,8,58*,20*,
CC(/C=C1\SC(=S)N(NS(=O)(=O)c2ccc(C)cc2)C1=O)=C\c1ccccc1,0,62*,-6,0,-3,-6,87*,60*,
CCc1nnc(NC(=O)c2ccc(NS(=O)(=O)c3ccccc3)cc2)s1,-21,21,-3,1,10,-69,.,.,
SMILES,ADAM17 inh,rCAG RNA binder,GRIN3A LBD mod,KLK7 zymogen act,AHR activator,ADAM10 inh,rCAG bind conf,dCAG dye counter,others
CCCOc1ccc(C(=O)N/N=C/c2c[nH]c3ccc(Br)cc23)cc1,1,37*,37*,-2,3,0,25,12*,
CC1=Nc2ccccc2/C1=C/c1c(N)n2c(S(=O)(=O)CC(C)C)nsc2nc1=O,-6,78*,16*,0,.,-19,78*,46*,
Nc1ccc(S(=O)(=O)Nc2cnc3ccccc3n2)cc1,-3,4,-3,0,4,-3,.,.,
N#Cc1c(C(F)(F)F)cc(-c2cccs2)nc1SC(C(=O)O)c1ccccc1 (stereo not given),-11,78*,-6,0,11,-28,77*,31*,dCAG dye DR=i
COCCCNC(=O)C[C@H]1C[C@@]2(C(=O)OC)C(=C[C@H](C3CCCC3)O[C@@H]2C)N(Cc2ccccc2)C1=O,7,0,.,0,.,-1,.,.,
Cn1cccc1C(=O)N1CCN(S(=O)(=O)c2ccc(C(C)(C)C)cc2)CC1,-1,3,.,0,.,0,.,.,
Cc1cc(OCC(=O)NNC(=S)NC(=O)c2ccc(Br)o2)ccc1Cl,4,45*,-3,1,.,13,69*,22*,dCAG dye DR=i
O=C(N[C@@H](Cc1cccnc1)C(=O)N1CCC[C@H]1C(=O)NCCc1ccccc1Cl)C1CC1,-7,-2,.,0,.,-21,.,.,
COc1ccc(-c2csc(NC(=S)NC(=O)/C=C/c3ccco3)n2)cc1Br,-2,67*,21*,0,1,-2,33,16*,
O=C(/C=C/c1ccc(Cl)c(Cl)c1)Nc1cccnc1,0,1,8,1,-7,16,.,.,
O=C(Cn1cc(COc2ccc(Cl)c(Cl)c2)nn1)NS(=O)(=O)c1ccccc1C(F)(F)F,-3,59*,.,0,.,-1,63*,16*,
CCN(CC)c1ccc(NC(=O)CSc2nnc(SCc3ccc(Cl)cc3)s2)cc1,2,6,.,0,.,4,.,.,
CCC1=NN2C(=N)/C(=C/c3cc(C)n(Cc4ccccc4)c3C)C(=O)N=C2S1,-1,16,-11,1,5,-5,.,.,
COc1ccc2nc(C)c3c(c2c1)OC(C)C3 (stereo not given),-27,1,0,3,6,-75,.,.,
CC(=O)c1cc(C)ccc1OC(=O)c1ccncc1,-1,-4,2,0,0,0,.,.,

# Assay outcomes as filed in PubChem BioAssay.
